Hck-Nef inh: human Hck-Nef kinase inhibition; AID 463187; inhibition, % at 20 µM; P08631; 0.68% of 220,000 active; Recombinant Hck-YEEI plus Nef, Z-Lyte FRET kinase assay;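 active means Hck-Nef kinase inhibition above about 50%, limit read from the data; inactive means inhibition below that limit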;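 further: 0% = DMSO with Hck plus Nef and 100% = Hck alone without Nef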
Target sequence (P08631 whole entry, looked up): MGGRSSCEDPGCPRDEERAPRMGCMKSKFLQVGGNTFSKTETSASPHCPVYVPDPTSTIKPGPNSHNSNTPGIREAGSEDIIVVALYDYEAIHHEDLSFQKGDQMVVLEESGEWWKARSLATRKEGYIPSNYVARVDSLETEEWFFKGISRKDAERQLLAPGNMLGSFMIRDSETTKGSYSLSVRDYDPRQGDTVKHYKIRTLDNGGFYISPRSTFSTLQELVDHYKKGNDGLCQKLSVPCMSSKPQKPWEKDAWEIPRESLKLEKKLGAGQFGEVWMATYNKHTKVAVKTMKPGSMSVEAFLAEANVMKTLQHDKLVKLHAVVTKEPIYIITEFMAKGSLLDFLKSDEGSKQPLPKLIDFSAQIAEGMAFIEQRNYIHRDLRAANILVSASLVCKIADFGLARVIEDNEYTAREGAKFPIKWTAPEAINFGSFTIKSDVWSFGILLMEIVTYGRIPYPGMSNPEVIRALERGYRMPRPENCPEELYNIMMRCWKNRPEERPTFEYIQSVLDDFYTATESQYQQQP
Mcl1 Noxa PPI: Mcl-1/Noxa interaction inhibition; Q07820; TR-FRET Mcl-1/Noxa peptide binding, 2 h; inhibition, % at 21.7 µM; 1.5% of 220,000 active; AID 1022;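 active means compounds that cut the protein-peptide binding signal by more than 50% relative to plate controls in a single-dose test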;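 further: His-tagged Mcl-1 with rhodamine Noxa BH3 peptide and terbium anti-His antibody; 0% = Mcl-1 plus Noxa peptide wells and 100% = peptide-only wells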
Mcl-1 Bim block: disrupts Bim peptide binding to human Mcl-1; inhibition, % at 10 µM; AID 1009; Bead-based flow cytometry, Bim peptide-Mcl-1 binding; 0.1% of 190,000 active; in the data active means inhibition above about 40%;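 further: 0% = no compound tracer wells and 100% = peptide blocker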
eIF4E-4G inh: eIF4E/eIF4G interaction inhibition in translation initiation. TR-FRET eIF4E-eIF4GI(517-606) binding, 2 h. 0.37% of 220,000 active. P63073+Q04637. inhibition, % at 21.7 µM;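 active means inhibition above about 30%, limit read from the data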;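 further: 0% = full FRET control wells and 100% = background wells lacking eIF4GI fragment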
14-3-3 Bad inh: disrupts binding of bovine 14-3-3 zeta to phospho-Bad peptide; P63103; TR-FRET 14-3-3zeta/Dy647-pBad peptide displacement, 1 h; inhibition, % at 21.7 µM; 0.71% of 220,000 active; AID 781;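 active means inhibition above about 70%, limit read from the data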;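 further: 0% = full 14-3-3 plus peptide FRET controls and 100% = background without 14-3-3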
Mcl1-Bid inh: disrupts binding of human Mcl-1 to Bid peptide | TR-FRET Mcl-1/Bid-Dy647 peptide binding, 1536-well | inhibition, % at 21.7 µM | 0.97% of 220,000 active | AID 1021;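 active means compounds that cut the binding signal by more than half at the single screening dose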;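 further: His-tagged Mcl-1 with europium anti-His antibody binding Bid BH3 peptide; 0% = Mcl-1 plus peptide wells and 100% = peptide-only wells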
Hck-Nef confirm: confirmation of Hck-Nef kinase inhibitors. shares compounds with Hck-Nef inh. Recombinant Hck-YEEI:Nef, Z-Lyte FRET kinase assay. calls only at 10 µM. 28% of 1,300 active;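 active means average inhibition of at least 50%, with Z-scores no higher than 3 in both the phospho-tyrosine peptide and fluorescence counterscreens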
* marks the source's active call; other numbers are inactive results; i = inactive; x = not tested or not shown; + = active, no number. Compounds with a hit are over-represented: about 3.5% of the library has one in this group of screens.

SMILES	Hck-Nef inh	Mcl1 Noxa PPI	Mcl-1 Bim block	eIF4E-4G inh	14-3-3 Bad inh	Mcl1-Bid inh	Hck-Nef confirm
CCOc1cc(N2CCOCC2)c(OCC)cc1NC(=O)CN1CCc2ccccc2C1	-1	18	0	-2	57	93*	x
CCOc1c2ccc(C(=O)NCc3ccc4c(c3)OCO4)cc2nn1CCOC	4	6	-4	0	38	-27	x
O=C(Cn1nc(-c2ccc3c(c2)OCCO3)ccc1=O)Nc1ccc(-n2cnnn2)cc1	52*	34	-2	3	6	-13	i
CCc1nc2oc3cc(OC)ccc3c(=O)c2c(=O)n1-c1ccccc1	1	-11	-6	5	10	23	x
O=C1/C(=C/c2ccc([N+](=O)[O-])cc2)C=C(c2ccccc2)N1c1ccc(O)cc1	-3	60*	-3	-33	-2	6	x
CC1CC(C)CN(S(=O)(=O)c2cccc3cccnc23)C1 (stereo not drawn)	3	5	0	0	4	-23	x
COc1ccc(Br)cc1/C=C/C(=O)NC(=S)Nc1ccc(Cl)c(C(=O)O)c1	58*	17	-4	-2	-10	-1	i
Cc1nn(CC(=O)NCc2ccc(Cl)cc2)c(C)c1[N+](=O)[O-]	-11	6	-3	1	-2	-3	x
Cc1ccc(O)c(NC(=S)NC(=O)/C=C/c2ccco2)c1	75*	8	0	-1	-10	-41	+
Cc1ccc(-c2csc3ncnc(Nc4ccc(C(=O)O)cc4)c23)cc1	55*	31	x	4	3	-12	i
O=C(N/N=C\c1ccc(Cl)cc1)C1=NOC2COC3(CCN(c4ccc([N+](=O)[O-])cc4)CC3)OCC12 (stereo not drawn)	11	32	x	-6	-3	-11	x
COc1cc(-c2nc3ccc4ccccc4c3c3c2CCC3)cc(OC)c1OC	2	25	-1	2	71*	10	x
O=C(Nc1ccc2oc(=O)ccc2c1)c1ccc(-c2cccc(Cl)c2)o1	65*	21	x	18	92*	66*	i
Cc1c2c(=O)n(-c3nc4ccccc4s3)nc-2cc(O)n1Cc1ccccc1	84*	73*	x	32*	-8	-99	i
Cc1oc(-c2cccc(Cl)c2)nc1CN1CCC(C(=O)NCc2ccco2)CC1	0	-13	3	-3	-9	-60	x
CN(C)Cc1nc2ccccc2c(=O)n1Cc1nc(-c2cccc([N+](=O)[O-])c2)cs1	18	19	1	0	98*	-1	x
COc1ccccc1NC(=O)c1ccc(NC(=O)CN(C)Cc2ccccc2F)cc1	20	7	0	-2	1	-16	x
COc1cccc(Nc2ncc(C#N)c(N)n2)c1	57*	6	x	-2	-1	-1	+
CCN(C(=O)COC(=O)c1ccc2[nH]c3c(c2c1)CCCC3)C1CCS(=O)(=O)C1 (stereo not drawn)	26	24	-5	0	-23	-19	x
O=C(N/N=C/c1ccncc1)c1ccc(NC(=O)c2ccc(Cl)cc2)cc1	58*	15	-1	-8	13	16	i
Cc1c(N2C(=O)/C(=C\c3ccccc3O)SC2=S)c(=O)n(-c2ccccc2)n1C	-37	32	x	-1	-1	-102	x
Cc1cc(/C=C2\NC(=O)NC2=O)c(C)n1-c1cccnc1	52*	-2	x	-2	-2	-127	i
NC(=O)COC(=O)CCSc1ccc(Cl)cc1	-2	11	-4	-1	-2	-16	x
O=C(NCCc1ccccc1)c1cnc2ccccn2c1=O	-1	10	1	14	3	-15	x
COc1cc(C)ccc1OCCOCCOc1cccc2ccc(C)nc12	-5	17	0	4	31	-13	x
SMILES	Hck-Nef inh	Mcl1 Noxa PPI	Mcl-1 Bim block	eIF4E-4G inh	14-3-3 Bad inh	Mcl1-Bid inh	Hck-Nef confirm
Cc1ccc(S(=O)(=O)NNC(=O)c2cccc(O)c2)cc1	21	-3	3	-1	-21	-35	x
COc1c(O)ccc(/C=C(\C#N)c2nc3ccccc3[nH]2)c1[N+](=O)[O-]	50*	37	-1	24	27	-60	i
CC(CCc1ccccc1)NC(=O)C(=O)N1CCOCC1 (stereo not drawn)	18	16	0	1	0	-14	x
CCCn1c(NC(=O)c2cccc(S(=O)(=O)N3CCCC3)c2)nc2ccccc21	52*	-58	-3	1	-12	-58	+
O=C1c2cccc3cccc(c23)C(=O)N1/N=C/c1ccc(O)cc1O	3	60*	-3	-2	15	28	x
CCCn1nc(NC(=O)C2CCCO2)c2cc3cccc(C)c3nc21 (stereo not drawn)	52*	-16	x	1	-7	-11	i
Nc1cc([N+](=O)[O-])ccc1Nc1ccccc1	82*	27	0	5	-7	-33	i
CCCc1nc(SCC(=O)Nc2ccc(N3CCOCC3)cc2)c2ccccc2n1	11	10	0	-3	1	-23	x
Cc1ccc(N/N=C/c2c(C)c(C#N)c(=O)n(C)c2O)cc1C	77*	36	0	2	-15	-14	i
O=C(c1ccc2c(c1)OCO2)C1CCCN(C2CCN(CCc3ccccc3)CC2)C1 (stereo not drawn)	19	10	0	3	3	-22	x
OCCSc1nc2ccccc2n1CCOc1ccccc1	-1	-4	1	-7	-1	-40	x
CCOc1ccc(Br)cc1S(=O)(=O)Nc1ccc(NC(=O)c2ccccc2F)cc1	2	-16	-4	11	-11	-25	x
COc1cc(/C=N/NC(=O)CSc2cc(C)c(Br)cc2C)ccc1O	-1	22	2	9	-9	-18	x
Cc1cc(/C=C2\SC(=S)NC2=O)cc(C)c1O	21	40	x	1	3	-118	x
Oc1[nH]c2ccccc2c1C=Nc1ccc2c(c1)OCO2	52*	27	0	4	-6	-36	i
NC(=O)c1c(NC(=O)c2ccncc2)sc2c1CCCC2	17	19	2	4	-1	-53	x
CC(=O)Nc1ccc(N2C(=O)c3ccc(C(=O)Nc4nnc(SCc5ccc(F)cc5)s4)cc3C2=O)cc1	86*	4	1	7	17	-15	i
Cc1ccc(C(=O)Nc2cccc(C(F)(F)F)c2)cc1Nc1ncnc2nc[nH]c12	55*	2	x	-6	-16	-12	i
